Reference: PubChem BioAssay (NCI)
The panel holds about 83,000 compounds, 20% with a hit somewhere; the sample as a whole holds those more often.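 For each line, cells grew in 96-well plates with the test compound present at a single concentration for 48 hours.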 A number with no mark means an inactive call. Active and inactive are the calls of the source.

Each molecule was assayed on MOLT-4 leukemia (assay: NCI-60 one-dose screen, 48 h (100 = growth as untreated, 0 = no growth, -100 = all killed)). Conditions: 10 µM unless noted.
Protocol: Growth inhibition of the MOLT-4 human tumor cell line is measured as a screen for anti-cancer activity. Cells are grown in 96 well plates and exposed to the test compound for 48 hours. Compounds are tested at a single concentration, which is 10^-5 M for most compounds. The reported endpoint is percent growth (GI% or GIPRCNT), where numbers from 0 - 100% represent growth inhibition, and numbers from -100% - 0 represent cell death. For example, a value of 40 represents 60% growth inhibition. A value of 0 means no net growth occurred over the course of the experiment. A value of -40 indicates 40% of cells at the beginning of the experiment died by the end of the experiment. A value of -100 means all cells are dead at the end of the experiment.
NCI-60 Human Tumor Cell Lines Screen was performed using the standard one-dose NCI protocol, which is described in more detail at https://dtp.cancer.gov/discovery_development/nci-60/default.htm.
Compounds with GIPRCNT values below 10 were considered active. Activity score was based on GIPRCNT using the following formula: […]
Score is 0 for GIPRCNT values of 100 or above, 50 for GIPRCNT values of 0, and 100 for GIPRCNT values of -100.

| SMILES | growth |
| --- | --- |
| C=Cc1cc[n+](CCCCCCCCCCCC)cc1 | 94.7% |
| O=C(CCN1CCCC1)Nc1ccc2c(NCc3ccc(F)cc3)c3ccccc3nc2c1 | -19.8% (active) |
| CC(=O)N1N=C(c2cccc(Nc3ccncc3)c2)CC1c1ccc2c(c1)OCO2 (stereo not given) | 77.7% |
| Cc1ccc(Nc2cc(=S)nc(N)[nH]2)cc1C | 97.4% |
| COc1cccc(CCC(=O)c2cc3c(N)c(C(=O)Nc4cccc(Cl)c4C)sc3nc2C)c1 | 16% |
| O=C(Nc1nc2ccc(C(=O)N3CCN(c4ccc(Cl)c(Cl)c4)CC3)cc2s1)c1ccc(NCCc2ccccc2)c([N+](=O)[O-])c1 | 95.7% |
| CC(=O)CCSc1ccc(OC(C)=O)cc1 | 94.1% |
| COc1ccc(/C=C(/c2ccccc2)[N+](=O)[O-])cc1 | -15.5% (active) |
| O=S(=O)(NCCNc1nccc(-c2c(-c3ccc(F)c(O)c3)nc3sccn23)n1)c1ccccc1 | 52.8% |
| COc1ccccc1Nc1cc(O)c2c(=O)cc(-c3ccccc3)oc2c1 | 25.9% |
| CCCC1C(C(=O)OCC)=C(N)Oc2cc(O)ccc21 (stereo not given) | 89% |
| O=C(O)/C=C\C(=O)N1C/C(=C\c2ccccc2Cl)C(=O)/C(=C/c2ccccc2Cl)C1 | 4.86% (active) |
| Cn1c(=O)c2[nH]c(CCCc3nc4c([nH]3)c(=O)n(C)c(=O)n4C)nc2n(C)c1=O | 136% |
| COc1ccc(Cn2nc3c(c2-c2cc(OC)c(OC)c(OC)c2)-c2oncc2CC3)cc1 | 77.9% |
| CCN(CC)CCCCCCNc1cc(OC)cc2cccnc12 | -57.3% (active) |
| Cc1cc(C(=O)Nc2ncnc3nc[nH]c23)no1 | 91.7% |
| COc1cc2nc(-c3ccc(C(F)(F)F)cc3)cc(OCCN3CCCC3)c2cc1OC | 74.2% |
| O=C(Nc1ccc2ncnc(Nc3ccc(Oc4cccc(F)c4)c(Cl)c3)c2c1)c1ccc(CN2CCOCC2)cc1 | -3.45% (active) |
| COc1ccc(CNC(=O)COc2ccc(/C=N/Nc3nc4ccccc4s3)cc2)cc1 | 76.5% |
| O=C(O)CCCCCCCCCCCCCCC(=O)O | 103% |

| SMILES | growth |
| --- | --- |
| CCCCCCCC(=O)Nc1nc2[nH]c(CN3CCN(Cc4cccc(I)c4)CC3)c(CN3CCN(Cc4cccc(I)c4)CC3)c2c(=O)[nH]1 | -36% (active) |
| O=C(c1ccccc1)N1N=C(c2ccc(-n3ccc(C(F)(F)F)n3)cc2)CC1c1ccc[nH]1 (stereo not given) | 75.8% |
| CCN1C(=O)N(CC)C2NC(SC)=NC21 (stereo not given) | 102% |
| Cn1c(COC(=O)N2CCCCC2)nc2c(N3CCOCC3)nc(-c3ccccc3)nc21 | -5.2% (active) |
| CCC1(CC)NC(=O)c2c(c3ccc(Cl)c(Cl)c3n2C)C1C#N (stereo not given) | 4.72% (active) |
| O=C1/C(=C/c2ccc(O)cc2)COc2ccc(-c3ccccc3)cc21 | -22.5% (active) |
| COc1ccc(-n2cc(-c3cc(OC)c(OC)c(OC)c3)n(C(C)=O)c2=O)cc1 | 103% |
| O=C1c2ccccc2C(=O)c2c(NCCN=Cc3ccccc3O)cccc21 | -16.4% (active) |
| COc1ccc(C(O)c2cc3c(N)c(C(=O)Nc4ccccc4)sc3nc2C)cc1 (stereo not given) | 11.4% |
| CN1CCN(c2cc(F)c(NC3=C(Cl)C(=O)c4ncccc4C3=O)c(F)c2)CC1 | -22.7% (active) |
| O=S(=O)(NCCCNc1nccc(-c2c(-c3cccc(O)c3)nc3occn23)n1)c1ccc(F)cc1 | 70% |
| CC(C)Cc1ccc(C(C)C(=O)NCc2c[nH]c3ccc(Cl)cc23)cc1 (stereo not given) | 65.6% |
| COc1cccc(-c2nc3occn3c2-c2ccnc(NCCCNS(=O)(=O)c3cccc(F)c3)n2)c1 | 67.7% |
| COc1ccc(C(=O)c2cc3c(N)c(C(=O)Nc4cccc5ccccc45)sc3nc2C)cc1 | 13.8% |
| C=C(C)[C@@H]1CC[C@]2(C(=O)NCC(=O)OC)CC[C@]3(C)[C@H](CC[C@@H]4[C@@]5(C)Cc6c([nH]c7ccccc67)C(C)(C)[C@@H]5CC[C@]43C)[C@@H]12 | 40.9% |
| NC(=S)N/N=C(\c1ccc(Cl)cc1)C1CC1 | 46.9% |
| CC(=O)c1cccc(NS(=O)(=O)c2cccc(C(=O)Nc3ccc(Br)cc3)c2)c1 | 38.7% [25 µM] |
| O=C1CCCCCCCCC(O)C(O)CCCC(c2cccs2)O1 (stereo not given) | 31% |
| NC(=O)c1ncn(C2OC(CO)C(O)C2O)n1 (stereo not given) | 52.7% |
| CC(=O)OCC(=O)C1(O)C(C)CC2C3C=C(C)C4=Cc5c(cnn5-c5ccccc5)CC4(C)C3C(O)CC21C (stereo not given) | 9.2% (active) |
